About 79,000 compounds went through this panel and 15% of them were active in at least one assay; those are over-represented in the sample as a whole. Values without a mark were called inactive. Activity calls are given as the source filed them. Cut-off read from the data, not from the text of the source: active = growth inhibition above about 70%; inactive = the rest.
Tests used:
[1] = NCI Yeast Anticancer Drug Screen. Data for the rad50 strain (AID 155);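 note: 0% = growth of vehicle-only cultures of the same strain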; details: S. cerevisiae rad50 strain growth inhibition; at 50.0 µM; stronger effect = higher value
In short: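 Vehicle-treated cultures provide the reference for the growth inhibition reported for compound-exposed, repair-deficient yeast.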

[2] = NCI Yeast Anticancer Drug Screen. Data for the mec2-1 strain (AID 157); details: S. cerevisiae mec2-1 strain, at 50.0 µM, stronger effect = higher value
In short: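 Compounds were applied to mec2-1 yeast cells. Their growth was then compared with that of vehicle-treated cultures to give growth inhibition.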

[3] = NCI Yeast Anticancer Drug Screen. Data for the sgs1 mgt1 strain (AID 161);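 note: 0% = growth of cultures given vehicle only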; details: S. cerevisiae sgs1 mgt1 strain, at 50.0 µM, stronger effect = higher value
In short: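 This yeast growth screen uses a strain with defined DNA-repair lesions; compound-treated growth is compared with vehicle-treated growth.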

[4] = NCI Yeast Anticancer Drug Screen. Data for the cln2 rad14 strain (AID 165);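 note: 0% = growth equal to vehicle treated cultures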; details: S. cerevisiae cln2 rad14 strain, at 50.0 µM, stronger effect = higher value
In short: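 Strain: cln2 rad14 yeast, altered in cell cycle control and DNA damage repair. Read-out: growth inhibition vs vehicle.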

[5] = NCI Yeast Anticancer Drug Screen. Data for the bub3 strain (AID 167); details: S. cerevisiae bub3 mutant strain, at 50.0 µM, stronger effect = higher value
In short: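 Mutant yeast screening strain plus compound; vehicle-treated cultures serve as the 0% inhibition reference.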

[6] = NCI Yeast Anticancer Drug Screen. Data for the mlh1 rad18 strain (AID 175); details: S. cerevisiae mlh1 rad18 strain growth inhibition; at 50.0 µM; stronger effect = higher value
In short: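 A repair-deficient yeast strain is exposed to test compound, and growth is scored relative to vehicle-treated controls.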

Row | Compound | growth inhibition [1] | growth inhibition [2] | growth inhibition [3] | growth inhibition [4] | growth inhibition [5] | growth inhibition [6]
1 | CN(C)CCCc1c2ccccc2nc2ccc(Cl)cc12 | 12.5% | 4.5% | -10% | -2.65% | 2.65% | 26.5%
2 | OCCc1cc2ccccc2c2ccccc12 | -3.55% | 6.75% | -4.8% | -11.9% | -15.9% | -12.9%
3 | Cc1c(C)c(C(C)O)c(C)c(C(C)O)c1C (stereo unspecified) | 4.55% | 5.65% | 17.6% | 21.6% | 11.7% | 18.6%
4 | CN(C)c1ccc(/C=C/c2ccnc3ccc(Cl)cc23)cc1 | 23% | 22.5% | 32.1% | 5.85% | 21.6% | 34%
5 | CCCOC(=O)C(OC(=O)c1ccccc1)C(OC(=O)c1ccccc1)C(=O)OCCC (stereo unspecified) | -0.65% | 0.1% | -8% | -10.9% | 5.05% | -3.7%
6 | CCC[n+]1ccc(CCS(=O)(=O)c2ccc(N)cc2)cc1 | 6.15% | -6.55% | 1.9% | -6% | 21.4% | -16.7%
7 | CC[O-].CC[O-].COc1ccc(C(=O)[CH-]C(C)=O)cc1OC.COc1ccc(C(=O)[CH-]C(C)=O)cc1OC.[Ti+4] | -17.4% | 18.5% | -2.7% | 9.85% | 29.9% | -10.3%
8 | COc1ccc2c(c1)OCc1c-2oc2ccccc2c1=O | -24.8% | -4.55% | -10.9% | -25.4% | -3.95% | -5.3%
9 | CC1(C)N=C(C(N)=O)c2ncn(CCO)c2N1 | -12.4% | -34% | -21.6% | -10.7% | -9.95% | -23.4%
10 | NC(=S)NNC(N)=S | 2.2% | -12.9% | -7.3% | 17.4% | -3.2% | 24.5%
11 | O=C(Nc1c(Oc2ccc(Cl)c(Cl)c2)ccc(Cl)c1S(=O)(=O)O)Nc1c(Oc2ccc(Cl)c(Cl)c2)ccc(Cl)c1S(=O)(=O)O | 22.2% | -3.25% | 13.9% | 11.7% | 22.1% | 22.2%
12 | C[C@]1(CO)[C@H]2CC[C@@]34C=C[C@@](CO)(CC[C@H]3[C@]2(C)CC[C@H]1O)C4 | 5.45% | 1.05% | 39.6% | 6.4% | 11.7% | -48.4%
13 | CCN(CC)C(=O)COc1ccc(Cl)cc1C(C)C | -17.9% | -16.8% | 1.35% | -2.45% | 14.9% | -31.4%
14 | Cn1c(=Nc2ccc(Cl)cc2)sc2ccccc21 | -8.65% | -31.2% | -21.4% | -36.9% | 1.2% | -21.9%
15 | CN(C)CCNC1c2ccccc2-c2ccccc21 | -15.1% | -22.6% | 3.35% | -0.9% | 10.2% | -9%
16 | CC(C)(O)CCC(C)(C)O | 60.3% | -19.1% | 41.9% | -25.9% | 0.5% | 45.2%
17 | Cc1ccc(S(=O)(=O)OCC2=C(COS(=O)(=O)c3ccc(C)cc3)C3c4ccccc4C2c2ccccc23)cc1 | 31.3% | 5.35% | 1.55% | -27.8% | -1.35% | 4.8%
18 | C[N+](C)(C)/C=C/c1ccccc1 | 30.8% | -8.2% | 21% | -11.3% | 0.2% | 38.9%
19 | CCOC(=O)CC(C(C)=O)C(=O)OCC (stereo unspecified) | 14.9% | 12.3% | -3.55% | -29.6% | 5.6% | -1.4%
20 | COC(=O)Nc1c2ccccc2c(NC(=O)OC)c2ccccc12 | -7.15% | 13% | 19.7% | -88.8% | 23.1% | 0.75%
21 | N#CCCC(CC#N)S(=O)(=O)O (stereo unspecified) | 14.3% | 1.65% | -7.75% | -54.6% | 15.7% | -13.1%

Row | Compound | growth inhibition [1] | growth inhibition [2] | growth inhibition [3] | growth inhibition [4] | growth inhibition [5] | growth inhibition [6]
22 | COc1cccc(CN2CCCN(Cc3cccc(OC)c3O)C2c2ccccc2)c1O | 22.1% | 3.2% | 1.8% | -6.45% | 0.9% | 12.4%
23 | NNC(=O)N/N=C(\CBr)c1ccc(Cl)cc1 | -2.35% | -0.45% | 6.9% | -47.6% | 3.95% | 4.35%
24 | CCN(CC)CCCC#N | -5.25% | 4.7% | -8.8% | -13% | -2.6% | -2.85%
25 | O=C(/C=C/c1ccc(Cl)cc1)c1ccncc1 | 33.5% | 0% | 11.6% | 18% | 16.1% | 33.9%
26 | O=C1C(c2ccccc2)=C(O)c2cccc3cccc1c23 | -24.4% | -33.5% | -13% | 13.4% | -3.65% | -57.6%
27 | O=c1n(CCCN2CCN(c3cccc(Cl)c3)CC2)nc2ccccn12 | 45.9% | 11.4% | 21.9% | 19.8% | -1.4% | 8.35%
28 | Cc1ccc(SC(=O)Cc2ccc([N+](=O)[O-])cc2)cc1 | 96.6% (active) | 98% (active) | 98.2% (active) | 88.3% (active) | 96.2% (active) | 96.8% (active)
29 | COc1ccc(C2(C3NCCC4=C3CCCC4)CC2)cc1 (stereo unspecified) | 11.9% | -5.75% | 32% | -4.1% | -3.7% | 23.6%
30 | Oc1ccc(Oc2cc3c(cc2Oc2ccc(O)cc2)-c2nc-3nc3[nH]c(nc4nc(nc5[nH]c(n2)c2cc(Oc6ccc(O)cc6)c(Oc6ccc(O)cc6)cc52)-c2cc(Oc5ccc(O)cc5)c(Oc5ccc(O)cc5)cc2-4)c2cc(Oc4ccc(O)cc4)c(Oc4ccc(O)cc4)cc32)cc1 | -94.7% | -56.7% | -119% | -99.7% | -80.5% | -104%
31 | CCCCCCCCCCCC[N+]12CC[N+](C)(CC1)CC2 | 16.2% | -24.4% | -10.7% | -49% | -27.6% | -15.6%
32 | CCCCCCOC(=O)c1ccccn1 | -5.85% | 1.7% | 0.15% | -91.6% | 17.6% | -26.6%
33 | Cn1c(=O)c2[nH]c(/N=N\n3ccc4ccccc43)nc2n(C)c1=O | 2.1% | 21.6% | -5.6% | -8.85% | 24.6% | 4.1%
34 | CCCOC(=O)/C(C)=C\c1ccccc1 | 21% | 15.9% | 17.6% | 15.3% | -0.6% | 16.9%
35 | CC[C@]1(O)C(=O)OCc2c1cc1n(c2=O)Cc2cc3c(N)cccc3nc2-1 | 16.1% | 14% | 9.75% | -0.25% | 14.2% | 45%
36 | CCCNC(=S)/N=C\c1c(O)c2ccccc2oc1=O | -38.8% | -56.8% | -35% | -0.45% | -0.2% | -5.4%
37 | O=C(O)C1CC2C3CC(C(=O)O)C(C3)C2C1 (stereo unspecified) | -15.8% | -24.7% | -5.55% | -1.85% | -10.8% | -13.9%
38 | CC1(O)CCC(C(C)(C)C)CC1 (stereo unspecified) | 22.6% | 12.3% | -1.2% | 2.05% | 2.95% | 11.1%
39 | N#CNC1=C(C#N)C(c2ccccc2)CC(=O)N1 (stereo unspecified) | 4.35% | 25.5% | 24.9% | 0% | -0.4% | 10.2%
40 | COc1ccc(C2CN=NN2c2ccc([N+](=O)[O-])cc2)cc1 (stereo unspecified) | -18.4% | -16.6% | -9.15% | 28.2% | 46.1% | -18%
41 | CCc1ccc(NC(=O)CCC(=O)O)cc1 | -1.15% | -9.15% | 4.75% | -90.5% | -4.9% | -16.9%

Reference: PubChem BioAssay (NCI)
